Pf Dd2 inh – qHTS Primary assay for Inhibitors of Plasmodium falciparum Dd2 growth in vitro. P. falciparum Dd2 growth, SYBR Green, 72 h. Potency, µM (doses to about 28.9 µM), for inactives: at the highest dose activity, negative = inhibition, most hits filed as inhibitors. hit rate 4.3% among 120,000. AID 1347417, 2020; active = well fitted inhibition curve with a large enough effect;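 note: plate controls were DMSO vehicle for no effect and reference drug for full effect; nearly all actives have a fitted effect of over 65% in size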
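Infected erythrocytes (Dd2, 0.3% parasitemia, 2.5% hematocrit final) are added to compound in RPMI-1640/Albumax II medium, grown 72 h at 37C in low oxygen, then lysed with saponin/Triton-X containing SYBR Green and read by fluorescence.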
Starred values were filed as active, the others as inactive; i = inactive; [ ] = remark or other dose. Shown is part of a subset that was picked to be rich in hits. Potency is the fitted concentration of half-maximal effect.

SMILES | Pf Dd2 inh
CN(C)C(=O)c1ccc(-c2ncc3c(n2)OCCN(CC2CC2)C3=O)cc1 | i
Cc1ccccc1CN1CC[C@@H]2CN(S(C)(=O)=O)[C@@H]2C1 | -3%
CC(C)N1C(=O)CO[C@H](c2ccc(NC(=O)c3ccccc3)cc2)[C@H]1CO | -6%[44.1 µM]
COc1ncc(-c2n[nH]c3c2CC(=O)N(Cc2ccccc2)C3)cn1 | i
O=C(Cn1c(=O)c2c(n1Cc1ccccc1)CN(Cc1ccccc1)CC2)NCc1ccc(F)cc1 | i
O=C1CC(c2ccccc2)N(C(=O)CNC(=O)C2CCOCC2)CCCCCCN1 (configuration not stated) | 34%
CCOc1ccc(CN2CCN(C3CCN(C(C)C)CC3)CC2CCO)cc1 (configuration not stated) | -5%
COc1ccccc1N1CCN(CCCNC(=O)c2cnn(-c3cccc(Cl)c3)c2C2CCN(C(=O)OC(C)(C)C)CC2)CC1 | 2µM*
CNC(=O)[C@H]1C[C@H](Oc2cccnc2)CN1C(=O)Nc1cccc(C)c1 | -8%
CN1CCN(c2ccc(CNC(=O)[C@H]3CN(Cc4ccccc4)C[C@H]3C(=O)O)cc2)CC1 | -14%
CCc1ccc(NC(=O)[C@H](CSCc2ccccc2)N2Cc3ccccc3C2=O)cc1 | i
CCN1c2cc(C(=O)Nc3ccc(F)c(F)c3)ccc2C(=O)N2CCCCCC21 (configuration not stated) | -4%
COc1ccccc1-c1nnc2n1C(C(=O)N1CCN(c3ncccn3)CC1)CC2 (configuration not stated) | 13%
CSc1ccc(/C=C/c2nc3ccccc3c(=O)n2-c2cccc(Cl)c2C)cc1 | i
CCC(O)Cn1nc(-c2ccco2)nc1-c1ccccc1-c1nn[nH]n1 (configuration not stated) | 15%
CCN(c1ccccc1)c1nnc(NC(=O)Nc2cccc(C(F)(F)F)c2)s1 | -6%
N#Cc1cccc(C(=O)N2CCC(Cc3nc(-c4ccncc4)n[nH]3)C2)c1 (configuration not stated) | i
O=C1NC2(CCCN(Cc3ccccc3)C2)Oc2ccccc21 (configuration not stated) | 13µM*
CCN1CCC2(Cc3ccccc3CN(C(=O)C3CCCC3)C2)C1 (configuration not stated) | 8.9µM*
CCOC(=O)C1(Cc2ccc(Cl)cc2)CCNCC1 | 3.5µM*
Cc1ccc(-c2nnc(Nc3ccc(C(=O)N(C)C)cc3)c3ccccc23)cc1S(=O)(=O)N(C)C | 11µM*
CCCN1C(CC(C)C)=NS(=O)(=O)c2cc(NC(=O)c3cccs3)ccc21 | 0.11µM*
CC(C)OCCCNC(=O)C1CCCN(S(=O)(=O)c2cn(C)cn2)CCC(=O)NCC1 (configuration not stated) | 20%
O=C1CO[C@H](c2ccc(NS(=O)(=O)c3cccc(F)c3)cc2)[C@@H](CO)N1C1CCOCC1 | 10%
COc1ccc(C(=O)N2CCCC(c3nc(-c4cnccn4)no3)CCNC(=O)CC2)cc1 (configuration not stated) | -30%
SMILES | Pf Dd2 inh
COc1ccc(N2CCOC3CCN(Cc4cccc(Cl)c4)CC3C2=O)cc1 (configuration not stated) | i
COC1C(=O)N(C2CCN(C(=O)NC3CCCCC3)CC2)C12CCOCC2 (configuration not stated) | 5%
COc1ccc(Nc2c3c(nc4ccc(NC(=O)c5ccc(F)cc5)cc24)CCCC3)cc1OC | 4µM*
COc1ccc(C(=O)N2CCc3nnc([C@@H]4C[C@@H](O)CN4C)n3CC2)cc1F | 10%
CC(C)NC(=O)C[C@@H]1c2nc(NC(=O)N3CCOCC3)sc2C[C@@H]2[C@](C)(CO)[C@H](O)CC[C@]21C | -16%
CCCNC(=O)N(C1CCOCC1)C1CCN(C(=O)c2ccc(Cl)cc2OC)CC1 | -21%
COc1ccc(-c2cc(-c3c(C)noc3C)c3cncn3c2)cc1 | 5µM*
CN1CCC(NC2(Cc3cc(CCO)on3)COC2)CC1 | 14%[44.1 µM]
COCCN(CCOC)CC[C@@H]1CC[C@H](O)[C@@H](C(=O)NC2CCCCC2)O1 | -12%[44.1 µM]
O=C(C1CCN(S(=O)(=O)c2cccc3nonc23)CC1)N1CCN(c2ccccc2)CC1 | i
CN(C)C(=O)N1CCC2(C1)C(=O)N(CCc1ccccc1)c1ccccc12 (configuration not stated) | -19%
Cc1ccc(C)c(N2CCN(CCCNC(=O)Cn3ncc4c5ccccc5n(C)c4c3=O)CC2)c1 | -26%
Cc1ccc(-c2nc3c(cnn3-c3ccccc3)c(=O)n2-c2cccc(Cl)c2)cc1 | -7%
O=C(Cn1cc(S(=O)(=O)c2ccc(F)cc2)c(=O)c2cc3c(cc21)OCO3)Nc1ccccc1 | 19%
COc1ccccc1N1CCN(c2ncnc3c2cnn3-c2cc(Cl)ccc2C)CC1 | 8.9µM*
c1cncc(CN2CCC[C@H]2c2nc(-c3ccc(-n4ccnc4)nc3)no2)c1 | 8.9µM*
CCCOc1ccc(C2C(=O)N(C3CCCCC3)CC(=O)N2C2CCCCC2)cc1OC (configuration not stated) | 24%
O=C(NCc1cccnc1)C1(CCO)CC12CCOCC2 (configuration not stated) | 20%
COc1ccc(N2C(=O)C3(CCCCC3)C2C(=O)N(C)C)cc1 (configuration not stated) | -10%
CS(=O)(=O)N1CCC(OC2CCN(C(=O)Nc3ccccc3Cl)CC2)CC1 | 35%
CN(CCC1CCCCO1)C(=O)c1coc(COc2cccc(F)c2)n1 (configuration not stated) | -10%
O=C(NC1CCCC1)N1CC(Oc2cccc(-c3nc(-c4ccccc4)no3)c2)C1 | i[5.79 µM]
COc1ccc(N2CCN(CCCNC(=O)c3cc(Nc4ccc(OC)cc4OC)nc4ccccc34)CC2)cc1 | -12%
CCOc1ccc(NC(=O)C2CN(S(=O)(=O)c3cccnc3)CC23CCCCC3)cc1 (configuration not stated) | -1%
CCc1c(C(=O)N2CC[C@@H]3[C@@H](CCC(=O)N3CCN)C2)csc1C | -2%
SMILES | Pf Dd2 inh
O=C1NC2(CN(C(=O)c3ccc4c(c3)OCO4)C2)Oc2ccccc21 | i
Cc1cccc(CCNC(=O)C2CCCN(S(=O)(=O)c3ccc4c(c3)oc(=O)n4C)C2)c1 (configuration not stated) | -21%
Cc1cccc(-c2nc3c4ccccc4nc(N4CCN(c5ccc(F)cc5)CC4)n3n2)c1 | -3%
COc1ccc(Nc2cc(C(=O)NCCCN(C)C3CCCCC3)c3ccccc3n2)c(OC)c1 | 8.9µM*
Cc1ccc(C(=O)NCC(=O)N2CCCCCNC(=O)CC2c2ccccc2)s1 (configuration not stated) | -14%
O=C(NC[C@H]1O[C@@H](CC(=O)N2CCN(c3ccccn3)CC2)[C@H](O)[C@@H]1O)NC1CCCCC1 | 15%
CN1CCN(S(=O)(=O)c2ccc(F)cc2F)CC12CCNC(=O)CC2 (configuration not stated) | -2%
CNC(=O)[C@@H](CC(C)C)N1CCC[C@H]1C(=O)NCc1ccncc1 | -3%[44.1 µM]
CN(C)CC(=O)N1Cc2ccccc2CC2(CCCN(CCc3ccccc3)C2)C1 (configuration not stated) | 5µM*
Cc1nc2c(NS(=O)(=O)c3cccc(C#N)c3)cccn2n1 | 3%
FC1(F)CN[C@H](c2nc(C3CC3)no2)C1 | i
Cc1ccc(NC(=O)N(Cc2ccc3c(c2)OCO3)C2CCN(Cc3ccccc3)CC2)cc1Cl | 10µM*
